From PubChem BioAssay
Rows were chosen to be rich in hits. Some 5% of all compounds tested hit in one or more screens of this group.
SENP8 block-1: blocks human SENP8 cleavage of Nedd8 substrate. Q96LD8. 360,000 tested, 0.64% active. inhibition, % at 20 µM. recombinant SENP8, Nedd8 substrate fluorescence; in the data active = inhibition mostly above about 40%, no sharp cut-off; inactive = mostly below about 27%
Target sequence (Q96LD8 whole entry, looked up): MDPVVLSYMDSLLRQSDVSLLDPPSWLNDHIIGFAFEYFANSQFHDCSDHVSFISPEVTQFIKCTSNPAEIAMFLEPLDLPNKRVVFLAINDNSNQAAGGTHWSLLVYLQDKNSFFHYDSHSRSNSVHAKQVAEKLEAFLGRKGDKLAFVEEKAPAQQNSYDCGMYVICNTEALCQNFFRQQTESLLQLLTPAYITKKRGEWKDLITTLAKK
EBI2 antag: EBI2 (human) antagonism; P32249; AID 651636; EBI2 beta-arrestin recruitment, luminescence, 7a,25-OHC stimulated; 360,000 tested, 0.81% active; inhibition, % at 5 µM; in the data active = inhibition above about 38%;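 also: enzyme fragment complementation signal reports receptor beta-arrestin coupling in cells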
SENP7 block: blocks the human protease SENP7 | Q9BQF6 | 330,000 tested, 1.5% active | inhibition, % at 5 µM | AID 434973 | recombinant SENP7, Z-RLRGG-aminoluciferin luminescence, 40 min;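 active = inhibition above about 50% at the single test dose, limit read from the data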
SENP8 block-2: SENP8 protease inhibition. Q96LD8. inhibition, % at 10 µM. purified SENP8, Z-RLRGG-aminoluciferin cleavage, luminescence. AID 2540. 330,000 tested, 1.2% active; in the data active = inhibition above about 50%
SENP6 inh: inhibitors of human SENP6 protease. Recombinant SENP6 catalytic domain, aminoluciferin luminescence. 330,000 tested, 1.8% active. Q9GZR1. inhibition, % at 10 µM;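 active = inhibition above about 50% at the single tested dose, limit read from the data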
AHR act: activators of human aryl hydrocarbon receptor; P35869; AHR-responsive luciferase reporter cells, luminescence; activation, % at 5 µM; 320,000 tested, 2.5% active; AID 2796; in the data active = activation above about 47%
EBI2 antag conf: EBI2 (human) antagonism, single concentration confirmation; shares compounds with EBI2 antag; EBI2 beta-arrestin luminescence, 7a,25-OHC antagonism; inhibition, % at 5 µM; 2,400 tested, 29% active; AID 651997;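 active = inhibition of at least 50%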
EBI2 ag: activates EBI2, counter-screen for EBI2 antagonists. shares compounds with EBI2 antag. EBI2-expressing cells, agonist mode, luminescence, 60 min; 0% vehicle, 100% 7α,25-dihydroxycholesterol control. activation, % at 5 µM. 2,400 tested, under 10 active;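 active = activation of at least 50%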
bGal cs: inhibits E. coli beta-galactosidase, counter-screen for EBI2 antagonists. shares compounds with EBI2 antag. purified beta-galactosidase, luminescent Galacton Star, 15 min. inhibition, % at 5 µM. 2,400 tested, 1% active;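 active = replicate-average signal at least 3 plate SD below neutral wells, shown as high inhibition, flagging enzyme-inhibiting false positives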;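 also: higher means stronger loss of beta-gal luminescence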
Each line names hits and unclear results; the compound was inactive in the other large screens (follow-up assays come after a bar, where shown).

COc1ccc(C(=O)c2c3ccc([N+](=O)[O-])cc3[n+]([O-])n2CCCC(N)=O)cc1	none
c1ccc(-c2noc(-c3ccno3)n2)nc1	none
COC/C=C/C1=CC2=CC(=O)C(C)(OC(=O)c3cnc4ccccc4n3)C(=O)C2=CN1Cc1ccc(OC)cc1 (stereo unspecified)	none
O=C(/C=C/c1ccco1)Nc1nnc(-c2ccco2)s1	none
COc1ccccc1N(C(=O)c1ccncc1)c1nc(-c2ccc([N+](=O)[O-])cc2)cs1	EBI2 antag 55.1 | EBI2 antag conf 74.2 | EBI2 ag inactive | bGal cs inactive
Cc1ccccc1NC(=O)C(C)OC(=O)CCC(=O)c1ccccc1 (stereo unspecified)	none (no result: SENP7 block, SENP8 block-2, SENP6 inh, AHR act)
Cc1cc(C(=O)N2CCC(Cc3ccccc3)CC2)ccc1[N+](=O)[O-]	EBI2 antag 64 | EBI2 antag conf inactive | EBI2 ag inactive | bGal cs inactive
CCCC(C(=O)NC(C)(C)CC)N(Cc1ccco1)C(=O)CNS(=O)(=O)c1ccccc1 (stereo unspecified)	none
CCCNC(=O)C1(C)CCN(Cc2csc3ccccc23)C1 (stereo unspecified)	none (no result: SENP7 block, SENP8 block-2, SENP6 inh, AHR act)
O=C(OCc1cn([C@@H]2CN(CC3CCCCC3)[C@@H](c3ccccc3)C[C@H]2O)nn1)c1ccccc1	none (no result: SENP7 block, SENP8 block-2, SENP6 inh, AHR act)
CN(C(=O)Nc1ccc(Cl)cc1Cl)[C@H]1c2cc(Br)ccc2OC[C@H]1CO	none
Cc1cc(N2C(=O)[C@@H]3[C@H](C2=O)[C@@H]2C[C@H]3C(Br)C2Br)no1 (stereo partly specified)	none
C/C(=N/NC(=O)CCc1ccccc1)c1ccc2c(c1)OCO2	none (no result: AHR act)
Cc1ccc(N(C)C(=O)N2CCN(S(=O)(=O)c3ccc4ccccc4c3)CC2)cc1	EBI2 antag 45 | EBI2 antag conf inactive | EBI2 ag inactive | bGal cs inactive
COc1ccc(C2=CC(=O)C[C@H](c3ccc(Cl)cc3)C2)cn1	EBI2 antag 50 | EBI2 antag conf inactive | EBI2 ag inactive | bGal cs inactive
COc1ccc(NCC(O)COc2ccc(C(C)(C)C)cc2)cc1 (stereo unspecified)	EBI2 antag 70 | EBI2 antag conf 52 | EBI2 ag inactive | bGal cs inactive
CCOc1ccc(OCC(=O)Nc2ccccc2N2CCCC2)cc1	none
C=C(C)c1cccc(C(C)(C)NC(=O)Nc2ncccn2)c1	none
Cc1ccc(S(=O)(=O)N[C@H](C(=O)OCC(=O)N2N=C(c3ccc(Cl)cc3)CC2c2ccco2)C(C)C)cc1 (stereo partly specified)	EBI2 antag 44 | EBI2 antag conf 53 | EBI2 ag inactive | bGal cs inactive
COc1ccc([C@H]2CC(=O)C=C(c3ccc(Cl)c(F)c3)C2)cc1	EBI2 antag 51 | EBI2 antag conf 52 | EBI2 ag inactive | bGal cs inactive
Cc1ccc(C)c(NC(=O)CN(C)C(=O)c2ccc3c(=O)n4c(nc3c2)CCC4)c1	none
CSc1ccc(/C=N/NC(=O)CN2CCN(Cc3ccc(C)cc3)CC2)cc1	EBI2 antag 45 | EBI2 antag conf inactive | EBI2 ag inactive | bGal cs inactive
Cc1cc(C(C)(C)C)oc1C(=O)N1CCN(C(=O)c2oc(C(C)(C)C)cc2C)CC1	EBI2 antag 48 (no result: SENP7 block, SENP8 block-2, SENP6 inh, AHR act) | EBI2 antag conf inactive | EBI2 ag inactive | bGal cs inactive
COc1cc2nc(CN3CCN(S(=O)(=O)c4ccccc4[N+](=O)[O-])CC3)[nH]c(=O)c2cc1OC	EBI2 antag 45 (no result: SENP7 block, SENP8 block-2, SENP6 inh, AHR act) | EBI2 antag conf inactive | EBI2 ag inactive | bGal cs inactive
Cn1c2ccccc2c2cc(/C=N/NC(=O)c3ccc(O)cc3O)ccc21	none
COC(=O)c1cc(-c2cc(OC)ccc2OC)nc2c1c(=O)n(C)c(=O)n2Cc1ccccc1	EBI2 antag 66.8 | EBI2 antag conf inactive | EBI2 ag inactive | bGal cs inactive
O=C(N/N=C/c1ccccn1)c1ccc(Cl)cc1	none
CC1CCCCN1CC(=O)c1c(N)n(Cc2ccccc2)c(=O)n(C)c1=O (stereo unspecified)	none
COc1ccc([C@H]2CC(=O)C=C(c3ccc4cc[nH]c4c3)C2)cc1	EBI2 antag 48.5 | EBI2 antag conf inactive | EBI2 ag inactive | bGal cs inactive
